The source made the active and inactive calls. How the source made its calls: active means hit-call score of the fitted dose curve at least 0.9, where 1 is the maximum; inactive means score below 0.9.
Molecular target: rat CYP2A1, Cyp2a1 (gene 24894) (UniProt P11711)
Test: NVS_ADME_rCYP2A1: NovaScreen (NVS) CYP450-related Enzyme Activity (ADME) Assay for rat CYP2A1 (AID 2283114)
Experimental: NVS_ADME_rCYP2A1 is a biochemical, single-readout assay that uses extracted gene-proteins in a cell-free assay. Measurements were taken 0.75 hour after chemical dosing in a 96-well plate.NVS_ADME_rCYP2A1 is one of one assay component(s) measured or calculated from the NVS_ADME_rCYP2A1 assay. It is designed to make measurements of enzyme activity, a form of enzyme reporter, as detected with fluorescence intensity signals by Fluorescence technology.Data from the assay component NVS_ADME_rCYP2A1 was analyzed into 1 assay endpoint. This assay endpoint, NVS_ADME_rCYP2A1, was analyzed in the positive analysis fitting direction relative to Acetonitrile as the negative control and baseline of activity. Using a type of enzyme reporter, loss-of-signal activity can be used to understand changes in the enzymatic activity as they relate to the gene Cyp2a1. Furthermore, this assay endpoint can be referred to as a primary readout, because this assay has produced multiple assay endpoints where this one serves a enzymatic activity function. To generalize the intended target to other relatable targets, this assay endpoint is annotated to the cyp intended target family, where the subfamily is xenobiotic metabolism.
Binding assays used specific radioligands (tritiated, iodinated) with non-radioactive competitive displacement ligands in agonist or antagonist protocols (as indicated) and various reference compounds and inhibitors to titrate specific binding to receptors and transporters. Most enzyme assays (CYPs, kinases, phosphatases, proteases, HDACs) used recombinant protein and specific substrates (fluorescence mostly, some colorimetric and radioactive) and inhibitors, followed by a biochemical separation of substrate and product. All assays for the biochemical HTS were initially run in duplicate at a single concentration (10 uM for CYP450 assays and 25 uM for all others). Assay-chemical combinations meeting a pre-defined threshold (e.g., 30% inhibition and other criteria defined below) were then run in singleton concentration-response format with maximum concentration of 20 uM for CYPs and 50 uM for all others. Each assay was run with positive and negative controls, and concurrent controls on every plate. The follow-up (secondary) screen tested active chemical-pairs in concentration series, as well as a few additional assays not tested in the primary screen, some selected negative inactives, and several cases re-run in the concentration series for confirmatory purposes.

Sequence of rat CYP2A1, Cyp2a1 (gene 24894) (P11711 whole entry, looked up): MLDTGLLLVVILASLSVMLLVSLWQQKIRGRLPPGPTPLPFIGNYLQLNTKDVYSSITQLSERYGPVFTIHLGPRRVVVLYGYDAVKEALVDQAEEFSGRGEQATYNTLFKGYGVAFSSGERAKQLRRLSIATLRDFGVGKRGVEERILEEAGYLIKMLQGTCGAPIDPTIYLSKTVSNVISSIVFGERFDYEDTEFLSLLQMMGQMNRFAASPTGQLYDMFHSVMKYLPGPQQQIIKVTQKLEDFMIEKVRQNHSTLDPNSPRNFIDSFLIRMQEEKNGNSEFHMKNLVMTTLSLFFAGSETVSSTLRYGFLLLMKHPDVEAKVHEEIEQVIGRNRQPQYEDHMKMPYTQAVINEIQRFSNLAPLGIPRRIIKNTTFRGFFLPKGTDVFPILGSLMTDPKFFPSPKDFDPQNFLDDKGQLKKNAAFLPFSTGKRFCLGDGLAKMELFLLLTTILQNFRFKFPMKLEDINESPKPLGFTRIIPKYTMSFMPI

**Q.** With `Oc1ccc(Cl)cc1Cc1ccccc1` as the molecule, how does the AC50 read?
**A.** The AC50 was 5.61 µM (active).

**Q.** Which AC50 does the source give for `CCCN(CCOc1c(Cl)cc(Cl)cc1Cl)C(=O)n1ccnc1` here?
**A.** Its AC50 is 0.512 µM (active).

**Q.** With `CC[C@H](C)[C@H]1O[C@]2(C=C[C@@H]1C)C[C@@H]1C[C@@H](C/C=C(\C)[C@@H](O[C@H]3C[C@H](OC)[C@@H](O[C@H]4C[C@H](OC)[C@@H](O)[C@H](C)O4)[C@H](C)O3)[C@@H](C)/C=C/C=C3\CO[C@@H]4[C@H](O)C(C)=C[C@@H](C(=O)O1)[C@]34O)O2` (tested in a mixture with another compound) as the molecule, how does the AC50 read?
**A.** Its AC50 is 12.7 µM (active).

**Q.** How did the AC50 turn out when `O=C(Nc1ccccc1)Nc1cnns1` was run?
**A.** The AC50 was 6.13 µM (active).

**Q.** Which AC50 does the source give for `COP(=S)(OC)Oc1ccc(SC)c(C)c1` here?
**A.** Its AC50 is 5.64 µM (active).

**Q.** With `COP(=S)(OC)Oc1ccc([N+](=O)[O-])cc1` as the molecule, how does the AC50 read?
**A.** Its AC50 is 7.12 µM (active).

**Q.** `CC(C)(C)C(O)/C(=C\c1ccc(Cl)cc1Cl)n1cncn1` (centres undefined) was tested. Which AC50 did it give?
**A.** Its AC50 is 0.477 µM (active).

**Q.** How did the AC50 turn out when `CC(C)(C)C(O)C(Oc1ccc(Cl)cc1)n1cncn1` (centres undefined) was run?
**A.** Its AC50 is 3.66 µM (active).

**Q.** How did the AC50 turn out when `CC(C)N(C(=O)COc1nnc(C(F)(F)F)s1)c1ccc(F)cc1` was run?
**A.** Its AC50 is 10 µM (active).

From PubChem BioAssay (EPA / NIEHS)
